This passage reports Potency results from PubChem BioAssay (Tox21).

Results filed as inconclusive are left out. Where a call stands in place of a potency, no number is given. Active and inactive are the calls of the source. Unless noted, calls come from the whole dose curve.

One experiment can be described thus: qHTS assay for small molecule agonists of the p53 signaling pathway (AID 651631). Note: nearly all actives have a fitted effect of over 15% in size. Note: potency is the fitted concentration of half-maximal effect. The following applies: HCT-116 p53RE-bla reporter, beta-lactamase FRET ratio, 16 h; series mostly up to 73.3 µM. The method, boiled down:
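Readout was fluorescence from the LiveBLAzer FRET substrate, applied for 2 h at room temperature after 16 h compound exposure at 37 °C. Cells were the p53RE-bla HCT-116 line, with beta-lactamase driven by p53 response elements.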
(In general: Quantitative high-throughput screening tests each substance at several concentrations.)
Take `CC1=NNC(=O)N(/N=C/c2cccnc2)C1`: the Potency entry is “inactive”.
Still for that read-out and setting: then `CC(C)COP(=O)(OCC(C)C)OCC(C)C`, with “inactive”; and `Clc1cccc(N2CCNCC2)c1`, with “inactive”.
The same measure, in the same setting: next, `ClCC(Cl)(Cl)Cl`: “inactive”; `CCCCN(CCCCO)N=O`: “inactive”.
As for `CC(C)CP(=S)(S)CC(C)C`, the Potency result was “inactive”.
On the same count and under the same terms, next, `CCS(=O)(=O)C(C)(C)S(=O)(=O)CC`: “inactive”; `O=C(Oc1ccc(Br)cc1)N1CCN2CCC1CC2`: “inactive”.
On the same count and under the same terms, then `CC(C1CC1)C(O)(Cn1cncn1)c1ccc(Cl)cc1` (stereo not given), with “inactive”; and `CC(CC(C#N)(c1ccccc1)c1ccccc1)N(C)C` (stereo not given), with “inactive”.
On the same count and under the same terms, next, `NC(=O)O`: “inactive”.
Turning to `O=C(NCO)NCO`, the Potency entry was “inactive”.
For the compound `O=C(CCN1CC1)OCC(CO)(COC(=O)CCN1CC1)COC(=O)CCN1CC1`, the Potency entry was “inactive”.
Still for that read-out and setting: next, `CNC(=O)Oc1ccccc1C1OCCO1`: “inactive”; `O=[N+]([O-])c1ccc2c3c(cccc13)CC2`: “inactive”; `C=CC1CC=CCC1` (stereo not given): “inactive”.
Still for that read-out and setting: then `O=NN1CCN(N=O)CC1`, with “inactive”; and `CCCCc1c(C)nc(NCC)[nH]c1=O`, with “inactive”; and `COc1ccc2c(c1OC)CN1CCc3cc4c(cc3C1C2)OCO4` (stereo not given), with “inactive”.
On the same count and under the same terms, next, `Cc1cccc(C#N)c1`: “inactive”.
Take `ClC(Br)Br`: the Potency entry is “inactive”.
The same measure, in the same setting: next, `C#C[C@]1(O)C=C[C@H]2[C@@H]3CCC4=CC(=O)CC[C@@H]4[C@H]3CC[C@@]21CC`: “inactive”.
Same read-out and setting: next, `CC(N)=S`: “inactive”; `O=C(N[C@H]1CN2CCC1CC2)c1cc2ccoc2cn1`: “inactive”.
For the compound `CCOC(=O)N(C)C(=O)CSP(=S)(OCC)OCC`, the Potency entry is “inactive”.
On the same count and under the same terms, then `O=C1c2ccccc2C(=O)c2ccccc21`, with “inactive”; and `C=C(C)CN(CC)c1c([N+](=O)[O-])cc(C(F)(F)F)cc1[N+](=O)[O-]`, with “inactive”.
Still for that read-out and setting: next, `CNC(=O)O/N=C(\C)SC`: “inactive”.
Same read-out and setting: then `CCS(=O)(=O)CCSP(=O)(OC)OC`, with “inactive”; and `CNC(=O)Oc1ccc(N(C)C)c(C)c1`, with “inactive”; and `COc1cc(OC)nc(Sc2cccc(Cl)c2C(=O)O)n1`, with “inactive”.
For the compound `O=S(=O)(O)C(F)(F)C(F)(F)C(F)(F)C(F)(F)C(F)(F)C(F)(F)F`, the Potency result was “inactive”.
Same read-out and setting: next, `Nc1cnn(-c2ccccc2)c(=O)c1Cl`: “inactive”; `CN1C[C@@H](NS(=O)(=O)N(C)C)C[C@@H]2c3cccc4c3c(cn4C)C[C@H]21`: “inactive”; `CCOC(=O)NC(=S)Nc1ccccc1NC(=S)NC(=O)OCC`: 61.1 µM (active).

A further experiment is described as follows: qHTS assay for small molecules that induce genotoxicity in human embryonic kidney cells expressing luciferase-tagged ATAD5 (AID 651632; active = well fitted activation curve with a large enough effect in the repeat runs; note: nearly all actives have a fitted effect of over 15% in size). The settings on record: HEK293T ATAD5-luciferase induction, 16 h; series mostly up to 83.3 µM. The essentials: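 A rise in luciferase signal from ATAD5-tagged HEK293T cells marks genetic stress. Cells were exposed to compounds for 16 hr at 37C, 5% CO2, then luciferase was quantified after a 30 min room-temperature incubation with Amplite.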
Turning to `CC1=NNC(=O)N(/N=C/c2cccnc2)C1`, the Potency entry was “inactive”.
On the same count and under the same terms, next, `CC(C)COP(=O)(OCC(C)C)OCC(C)C`: “inactive”; `Clc1cccc(N2CCNCC2)c1`: “inactive”.
Consider `ClCC(Cl)(Cl)Cl`, for which the Potency result was “inactive”.
On the same count and under the same terms, then `CCCCN(CCCCO)N=O`, with “inactive”; and `CC(C)CP(=S)(S)CC(C)C`, with “inactive”.
Still for that read-out and setting: then `CCS(=O)(=O)C(C)(C)S(=O)(=O)CC`, with “inactive”; and `O=C(Oc1ccc(Br)cc1)N1CCN2CCC1CC2`, with “inactive”.
Still for that read-out and setting: then `CC(C1CC1)C(O)(Cn1cncn1)c1ccc(Cl)cc1` (stereo not given), with “inactive”; and `CC(CC(C#N)(c1ccccc1)c1ccccc1)N(C)C` (stereo not given), with “inactive”.
In the case of `NC(=O)O`, the Potency entry was “inactive”.
Still for that read-out and setting: then `O=C(NCO)NCO`, with “inactive”; and `O=C(CCN1CC1)OCC(CO)(COC(=O)CCN1CC1)COC(=O)CCN1CC1`, with “inactive”.
As to `CNC(=O)Oc1ccccc1C1OCCO1`, the Potency result is “inactive”.
Still for that read-out and setting: next, `O=[N+]([O-])c1ccc2c3c(cccc13)CC2`: “inactive”.
In the case of `C=CC1CC=CCC1` (stereo not given), the Potency result was “inactive”.
Same read-out and setting: then `O=NN1CCN(N=O)CC1`, with “inactive”.
Still for that read-out and setting: next, `CCCCc1c(C)nc(NCC)[nH]c1=O`: “inactive”.
Still for that read-out and setting: then `COc1ccc2c(c1OC)CN1CCc3cc4c(cc3C1C2)OCO4` (stereo not given), with “inactive”; and `Cc1cccc(C#N)c1`, with “inactive”.
With `ClC(Br)Br`, the Potency entry was “inactive”.
The same measure, in the same setting: then `C#C[C@]1(O)C=C[C@H]2[C@@H]3CCC4=CC(=O)CC[C@@H]4[C@H]3CC[C@@]21CC`, with “inactive”; and `CC(N)=S`, with “inactive”.
`O=C(N[C@H]1CN2CCC1CC2)c1cc2ccoc2cn1`: the Potency entry is “inactive”.
The same measure, in the same setting: next, `CCOC(=O)N(C)C(=O)CSP(=S)(OCC)OCC`: “inactive”; `O=C1c2ccccc2C(=O)c2ccccc21`: “inactive”; `C=C(C)CN(CC)c1c([N+](=O)[O-])cc(C(F)(F)F)cc1[N+](=O)[O-]`: “inactive”.
For `CNC(=O)O/N=C(\C)SC`, the Potency result was “inactive”.
The same measure, in the same setting: then `CCS(=O)(=O)CCSP(=O)(OC)OC`, with “inactive”; and `CNC(=O)Oc1ccc(N(C)C)c(C)c1`, with “inactive”; and `COc1cc(OC)nc(Sc2cccc(Cl)c2C(=O)O)n1`, with “inactive”.
Still for that read-out and setting: next, `O=S(=O)(O)C(F)(F)C(F)(F)C(F)(F)C(F)(F)C(F)(F)C(F)(F)F`: “inactive”; `Nc1cnn(-c2ccccc2)c(=O)c1Cl`: “inactive”.
Consider `CN1C[C@@H](NS(=O)(=O)N(C)C)C[C@@H]2c3cccc4c3c(cn4C)C[C@H]21`, for which the Potency entry was “inactive”.
On the same count and under the same terms, then `CCOC(=O)NC(=S)Nc1ccccc1NC(=S)NC(=O)OCC`, with “inactive”.

A short description of a further experiment: qHTS assay for small molecule agonists of the p53 signaling pathway - cell viability (AID 651633). Note: nearly all actives have a fitted effect of over 30% in size. The following applies: p53RE-bla HCT-116 viability, ATP luminescence, 16 h; series mostly up to 83.3 µM. The method, boiled down: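 p53RE-bla cells were treated with compound for 16 hours at 37 C. Cytotoxicity was then measured as CellTiter-Glo luminescence after 30 min at room temperature.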
Take `CC1=NNC(=O)N(/N=C/c2cccnc2)C1`: the Potency result is “inactive”.
In the case of `CC(C)COP(=O)(OCC(C)C)OCC(C)C`, the Potency entry is “inactive”.
Regarding `Clc1cccc(N2CCNCC2)c1`, the Potency result is “inactive”.
The same measure, in the same setting: then `ClCC(Cl)(Cl)Cl`, with “inactive”; and `CCCCN(CCCCO)N=O`, with “inactive”; and `CC(C)CP(=S)(S)CC(C)C`, with “inactive”.
On the same count and under the same terms, next, `CCS(=O)(=O)C(C)(C)S(=O)(=O)CC`: “inactive”; `O=C(Oc1ccc(Br)cc1)N1CCN2CCC1CC2`: “inactive”; `CC(C1CC1)C(O)(Cn1cncn1)c1ccc(Cl)cc1` (stereo not given): “inactive”.
The same measure, in the same setting: next, `CC(CC(C#N)(c1ccccc1)c1ccccc1)N(C)C` (stereo not given): “inactive”.
As for `NC(=O)O`, the Potency result was “inactive”.
On the same count and under the same terms, then `O=C(NCO)NCO`, with “inactive”; and `O=C(CCN1CC1)OCC(CO)(COC(=O)CCN1CC1)COC(=O)CCN1CC1`, with “inactive”.
On the same count and under the same terms, then `CNC(=O)Oc1ccccc1C1OCCO1`, with “inactive”.
Still for that read-out and setting: next, `O=[N+]([O-])c1ccc2c3c(cccc13)CC2`: “inactive”; `C=CC1CC=CCC1` (stereo not given): “inactive”.
On to `O=NN1CCN(N=O)CC1`, for which the Potency result is “inactive”.
For `CCCCc1c(C)nc(NCC)[nH]c1=O`, the Potency result is “inactive”.
The same measure, in the same setting: next, `COc1ccc2c(c1OC)CN1CCc3cc4c(cc3C1C2)OCO4` (stereo not given): “inactive”; `Cc1cccc(C#N)c1`: “inactive”.
For `ClC(Br)Br`, the Potency entry was “inactive”.
The same measure, in the same setting: next, `C#C[C@]1(O)C=C[C@H]2[C@@H]3CCC4=CC(=O)CC[C@@H]4[C@H]3CC[C@@]21CC`: “inactive”; `CC(N)=S`: “inactive”; `O=C(N[C@H]1CN2CCC1CC2)c1cc2ccoc2cn1`: “inactive”.
As for `CCOC(=O)N(C)C(=O)CSP(=S)(OCC)OCC`, the Potency result was “inactive”.
On the same count and under the same terms, then `O=C1c2ccccc2C(=O)c2ccccc21`, with “inactive”; and `C=C(C)CN(CC)c1c([N+](=O)[O-])cc(C(F)(F)F)cc1[N+](=O)[O-]`, with “inactive”; and `CNC(=O)O/N=C(\C)SC`, with “inactive”.
Take `CCS(=O)(=O)CCSP(=O)(OC)OC`: the Potency entry is “inactive”.
As to `CNC(=O)Oc1ccc(N(C)C)c(C)c1`, the Potency entry is “inactive”.
Still for that read-out and setting: then `COc1cc(OC)nc(Sc2cccc(Cl)c2C(=O)O)n1`, with “inactive”.
The same measure, in the same setting: then `O=S(=O)(O)C(F)(F)C(F)(F)C(F)(F)C(F)(F)C(F)(F)C(F)(F)F`, with “inactive”; and `Nc1cnn(-c2ccccc2)c(=O)c1Cl`, with “inactive”.
`CN1C[C@@H](NS(=O)(=O)N(C)C)C[C@@H]2c3cccc4c3c(cn4C)C[C@H]21`: the Potency result is “inactive”.
The same measure, in the same setting: next, `CCOC(=O)NC(=S)Nc1ccccc1NC(=S)NC(=O)OCC`: “inactive”.
